# HSF-1 act: increases HSF-1 driven luciferase reporter signal. NIH3T3-HGL HSF-1 luciferase reporter, MG132, 8 h; 100% = twice DMSO control signal. activation, % at 9 µM. 300,000 tested, 1.7% active;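 active = mean replicate activation of at least 50% with a set share of replicates each reaching 50%; inconclusive = only one of those two conditions met; inactive = mean below 50% and too few replicates reaching it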;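 note: 0% = median of the neutral control wells and 100% = twice that signal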
# HSF1 inh: HSF1 inhibition | NIH3T3-HGL HSE-luciferase, MG132-induced, luminescence 8 h; stronger effect = lower value | 300,000 tested, 0.77% active | activity change, negative = inhibition, % at 7.5 µM (by protocol);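 active = more than half of replicate wells show activity change below -50%, luminescence cut by over half; inconclusive = some wells, but at most half, below -50%; inactive = no replicate well below -50%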;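 note: luciferase reports HSF-1 transcriptional activity via heat shock element; 0% = median of DMSO wells and -100% = zero luminescence signal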
# Wnt act: activates Wnt/beta-catenin signaling in a reporter cell assay | 300,000 tested, 1.2% active | AID 743398 | activator, plate reader | activation, % at 9.35 µM; in the data active = activation above about 30%, passing the limit was not always enough; inconclusive = no clear call, values can overlap the other calls;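 note: 0% = neutral control wells and 100% = positive control wells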
# esBAF inh: inhibitors of esBAF chromatin remodeling in mouse ES cells; 350,000 tested, 2% active; Bmi1-luciferase knock-in reporter, 24 h; 100% = twice the neutral-well signal; reporter increase, % at 12.5 µM; in the data active = activation above about 40%; inconclusive = no clear call, values can overlap the other calls;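 note: 0% = median of the plate's neutral control wells and 100% = double that signal; a rise in the Bmi1 reporter signal indicates esBAF inhibition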
# MITF TRPM1 HTS: MITF TRPM1 promoter activation in melanoma cells | SK-MEL-5 TRPM1-promoter luciferase, 24 h; % of positive control, neutral wells = 0 | activation, % at 12.5 µM | 300,000 tested, 0.75% active;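 active = mean activation of at least 80% with every replicate also reaching 80%; inconclusive = mean reaches 80% but some replicate falls short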;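 note: 0% = neutral control wells and 100% = parthenolide positive control wells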
# The depositor's hits bear a star; u = inconclusive; x = not tested or not shown. This is a sample that favours compounds with a hit; in the whole collection about 3.9% have one here.
SMILES,HSF-1 act,HSF1 inh,Wnt act,esBAF inh,MITF TRPM1 HTS
O=C(NC1CCCCC1)C(c1ccncc1)N(Cc1ccccc1)C(=O)c1ccc(-c2ccccc2)[nH]1 (stereo unspecified),55*,35,x,5,x
CN1c2ccc(-c3cccc(C#N)c3)cc2[C@@H]2[C@@H](CCN2C(=O)CC2CC2)[C@@H]1CO,x,x,x,1,x
CCOC(=O)c1c(NC(=O)OC)sc(C(=O)N(CC)CC)c1C,-78,-72*,-1,-3,-2
Cc1cccc(S(=O)(=O)N[C@@H]2CC[C@@H](CCNS(=O)(=O)c3ccccc3F)O[C@H]2CO)c1,x,x,x,3,x
O=C(O)C(=O)/C(=C\c1ccsc1)c1ccc2ccccc2n1,35,14,27,56*,-5
COc1ccc(-c2cc(C(F)(F)F)nc(SCC(N)=O)n2)cc1,2,-2,x,51*,-5
O=C(Nc1nnc(C2CC2)s1)c1ccc(Cl)nc1,x,x,34*,53*,46
C[C@@H]1CN([C@H](C)CO)C(=O)c2cc(C#CCN(C)C)cnc2O[C@H]1CN(C)C(=O)CCN1CCCCC1,x,x,x,3,x
CC1(C)C=Cc2c(ccc3c2OC[C@H](c2ccc(O)cc2O)C3)O1,x,x,22,-33,45
Cc1nn2c(-c3cccc(NC(=O)c4ccco4)c3)nnc2c2ccccc12,17,-1,-2,11,x
Nc1ccc2nc(-c3ccc(Cl)cc3)[nH]c2c1,28,19,22,12,62
Cc1nc(N2CCC(C)CC2)c2c(C)c(C(=O)Nc3cccc(C(F)(F)F)c3)sc2n1,59*,20,0,x,1
CCCCNC(=S)NNc1c(Cl)cc(Cl)cc1Cl,-78,-72*,-1,-2,-6
CO[C@@H]1CN(C)C(=O)c2cc(NC(=O)Nc3ccccc3)ccc2OC[C@H](C)N(C(C)=O)C[C@H]1C,x,x,x,5,x
Clc1ccc(OCc2nc(-c3ccncc3)no2)cc1,36,27,19,62*,72
CC1Sc2ccc(C(=O)Nc3ncccc3O)cc2NC1=O (stereo unspecified),25,20,-2,-30,38
CCC(=O)N1CC[C@@H]2[C@H]1c1cc(C#Cc3ccc(OC)cc3)ccc1N[C@@H]2CO,x,x,x,6,x
C[C@@H]1CCCCO[C@H](CN(C)C(=O)CCC(F)(F)F)[C@@H](C)CN([C@@H](C)CO)C(=O)c2cc(NC(=O)c3ccccc3)ccc2O1,x,x,x,6,x
Cc1noc(C)c1S(=O)(=O)Nc1ccc2c(c1)CC(=O)N([C@@H](C)CO)C[C@H](C)[C@H](CN(C)C(=O)Nc1ccc(C(F)(F)F)cc1)O2,x,x,x,1,x
CCCOC(=O)c1ccc(-c2ccc(C=O)o2)cc1,66*,29,29,76*,27
CO[C@@H]1CN(C)C(=O)c2ccc(NS(=O)(=O)CC(F)(F)F)cc2OC[C@H](C)N(C)C[C@@H]1C,x,x,x,0,x
C[C@@H]1CN([C@@H](C)CO)C(=O)c2cc(C#C[C@@H](C)O)cnc2O[C@@H]1CN(C)C(=O)CC1CC1,x,x,x,4,x
O=C(Cn1nnc2ccccc21)NNC(=S)NC1CCCCC1,-73,-65*,0,-3,-7
COc1ccc(CCNC(=O)c2ccccc2NS(=O)(=O)c2cc(C(=O)O)ccc2OC)cc1,4,-4,4,-3,-1
O=C(O)C/C(=C\c1cccc(NC(=O)c2ccccc2Cl)c1)c1nc2ccccc2s1,18,8,-6,10,7
SMILES,HSF-1 act,HSF1 inh,Wnt act,esBAF inh,MITF TRPM1 HTS
COCC#Cc1cnc2c(c1)C(=O)N([C@@H](C)CO)C[C@@H](C)[C@H](CN(C)C(=O)Nc1cc(F)ccc1F)O2,x,x,x,-5,x
CC(C)Sc1nnc(-c2c[nH]c3ccccc23)n1C,4,8,20,41*,x
CO[C@H]1CN(C)C(=O)c2ccc(NC(=O)c3cc(C)on3)cc2OC[C@@H](C)N(CC2CC2)C[C@@H]1C,x,x,x,-1,x
O=c1/c(=C\c2ccc(O)cc2)sc2nc(-c3ccccc3)c(-c3ccccc3)n12,13,-1,-2,x,-12
Cc1ccc(S(=O)(=O)CCN2CCC(O)(c3ccccc3)CC2)cc1,38,3,0,-9,-6
COc1ccccc1C(=O)Nc1nc2ccc(S(C)(=O)=O)cc2s1,14,9,x,49*,60
COc1ccccc1C(=O)NC(=S)Nc1ccccc1N1CCCC1,-63,-58*,0,14,2

# From PubChem BioAssay
